Screening data as filed in PubChem.
DT40 TDP1 CPT = growth inhibition of DT40 Tdp1-/-;hTDP1 cells with camptothecin (screen for TDP1 inhibitors); chicken DT40 Tdp1-/-;hTDP1 cells + 20 nM CPT, ATP luminescence, 48 h; Potency, µM (titrated, usually from 46.2 µM), without a hit: at the top dose activity change, negative = growth inhibition, usual class: inhibitors; 12% of 420,000 active; AID 686979; note: potency is the fitted concentration of half-maximal effect; nearly all actives have a fitted effect of over 55% in size
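Cell growth measured by CellTiter-Glo luminescence after a minimum 48 h, 37 C compound exposure with 20 nM CPT in Tdp1-knockout DT40 cells stably expressing hTDP1, seeded 400/well; qHTS titration format.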
DT40 TDP1 no CPT = qHTS for Inhibitors of human tyrosyl-DNA phosphodiesterase 1 (TDP1): qHTS in cells in absence of CPT. DT40 Tdp1-/- hTDP1 cells, no CPT, ATP luminescence, 48 h. Potency, µM (series often up to 46.2 µM), for the others: top-dose activity change, negative = growth inhibition, hits mostly inhibitors. 15% of 420,000 active; note: potency is the fitted concentration of half-maximal effect; nearly all actives have a fitted effect of over 55% in size
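Luminescent ATP content (CellTiter-Glo) served as the growth readout. Knockout chicken DT40 cells expressing human TDP1 were exposed to compounds without camptothecin for a minimum 48 hr at 37 °C.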
HT1080NT lethal = kills 2HG-producing HT-1080-NT fibrosarcoma cells | HT-1080-NT fibrosarcoma viability, CellTiter-Glo ATP luminescence, 48 h | Potency, µM (doses to about 46.1 µM), without a hit: at the top dose activity, negative = less viability, hits mostly cytotoxic | 1.6% of 360,000 active;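 note: NT is the 2HG producing partner of a matched IDH1 knockdown line; potency is the fitted concentration of half-maximal effect; 0% = DMSO-treated cells and -100% = media-only wells without cells; nearly all actives have a fitted effect of over 55% in size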
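HT-1080-NT fibrosarcoma cells (2HG-overproducing), 750 cells/well in RPMI with 5% FBS, dosed after 2 h and incubated 48 h at 37C. CellTiter-Glo luminescence normalized to DMSO and no-cell wells; concentration-response curves fitted and classed.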
IL1B secr inh = inflammasome signaling inhibition, IL-1 beta readout. THP-1 LPS/ATP IL-1B secretion, AlphaLISA, 16 h; stronger effect = lower value. activity change, % at 57.5 µM. 4.7% of 360,000 active; in the data active = activity change below about -50%; inconclusive = mostly about -30% to -49%
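Secreted IL-1B measured by AlphaLISA bead assay after 16 h compound exposure of THP-1 cells; compounds (final up to 57.5 uM) added 1 h before LPS (250 ng/mL) and ATP (1.25 mM) stimulation; lower signal means less secretion.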
HT1080 IDH1KD tx = HT-1080 IDH1 knockdown cell toxicity (counter line). HT-1080 IDH1 knockdown viability, ATP luminescence, 48 h. Potency, µM (top dose mostly 46.1 µM), for inactives: at the top dose activity, negative = toxicity, usual class: cytotoxic. 2% of 360,000 active;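 note: potency is the fitted concentration of half-maximal effect; 0% = DMSO wells and -100% = cell-free medium wells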
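IDH1KD HT-1080 cells, 750/well, RPMI + 5% FBS; compound pinned after 2 h settling; 48 h, 37 °C; CellTiter-Glo luminescence; % activity normalised to DMSO and no-cell wells; curves fitted, classed by r2 and efficacy.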
* = called active by the depositor. An excerpt weighted towards active compounds, which were near 19% of everything screened. Unless noted, calls come from the whole dose curve; as a rule, active = well fitted curve in the direction sought with a large enough effect; inconclusive = small, poorly fitted or top-dose-only effect, or another doubt; inactive = no such curve, though single readings can be large; an effect the other way counts as inactive or inconclusive. Unless noted, % is set by controls: 0 for no effect and ±100 for the full control effect.

For CC(=O)Nc1ccc(NC(=O)Cn2c(=O)ccc3cc(S(=O)(=O)N4CCC(C)CC4)ccc32)cc1 the results were DT40 TDP1 CPT 1.5% and DT40 TDP1 no CPT inconclusive.
Screening CCCCc1ccc(NC(=O)C(=O)NCCN2CCN(Cc3ccc([N+](=O)[O-])cc3)CC2)cc1 returned DT40 TDP1 CPT 3.26µM*, DT40 TDP1 no CPT 0.731µM*, HT1080NT lethal -0.4%, IL1B secr inh 1.2 and HT1080 IDH1KD tx -0.9%.
Screening CC(C)(C)C(=O)Cn1ncc(Cl)c(Cl)c1=O returned DT40 TDP1 CPT 16.4µM*, DT40 TDP1 no CPT 10.3µM*, HT1080NT lethal 13µM*, IL1B secr inh -100.5* and HT1080 IDH1KD tx inconclusive.
`CCCOC(=O)c1c(NC(=O)c2cc3ccccc3c(=O)o2)sc2c1CCC(C)C2` (stereo not drawn) gave DT40 TDP1 CPT 10.5% and DT40 TDP1 no CPT -10.7%.
Screening CC(=O)N1CCN(C(=O)c2cccc(S(=O)(=O)Nc3c(C)n(C)n(-c4ccccc4)c3=O)c2)CC1 returned DT40 TDP1 CPT -5.4%, DT40 TDP1 no CPT -13.6%, HT1080NT lethal -1.1%, IL1B secr inh 5.3 and HT1080 IDH1KD tx -2.0%.
For O=C(CCS(=O)(=O)c1nc(-c2ccc3c(c2)OCO3)cc(C(F)(F)F)n1)Nc1ccc(F)c(Cl)c1 the results were DT40 TDP1 CPT 2.59µM* and DT40 TDP1 no CPT 5.8µM*.
`CCC(C)NC(=O)CNC(=S)N(Cc1ccccc1F)C1CCCCC1` (stereo not drawn) gave DT40 TDP1 CPT 3.1%, DT40 TDP1 no CPT inconclusive, HT1080NT lethal 3.5%, IL1B secr inh -0.9 and HT1080 IDH1KD tx 9.5%.
For O=C(c1ccc([N+](=O)[O-])o1)N1CCc2ccccc21 the results were DT40 TDP1 CPT 10.3µM*, DT40 TDP1 no CPT 11.6µM*, HT1080NT lethal -2.2%, IL1B secr inh inconclusive and HT1080 IDH1KD tx inconclusive.
Screening COc1ccc(NC(=O)c2ccc3c(c2)sc2nc(-c4ccc(OC)cc4)cn23)cc1 returned DT40 TDP1 CPT -5.5% and DT40 TDP1 no CPT -4.3%.
`Cc1ccc(Cn2c(-n3nc(C)cc3C)nc3c2c(=O)[nH]c(=O)n3C)cc1` gave DT40 TDP1 CPT inconclusive, DT40 TDP1 no CPT -22.7%, HT1080NT lethal 8.2%, IL1B secr inh 3.6 and HT1080 IDH1KD tx 4.7%.
For C(=C\c1ccccc1)/CSc1nnc(-c2ccccc2)n1Cc1ccco1 the results were DT40 TDP1 CPT 5.17µM*, DT40 TDP1 no CPT 4.61µM*, HT1080NT lethal 7.08µM*, IL1B secr inh 43.1 and HT1080 IDH1KD tx 7.08µM*.
For Cc1ccc(-c2ccc(CN3C(C)C(=O)N(Cc4cn(Cc5ccco5)nn4)CCS3(=O)=O)cc2)cc1 (stereo not drawn) the results were DT40 TDP1 CPT inconclusive, DT40 TDP1 no CPT inconclusive, HT1080NT lethal inconclusive, IL1B secr inh -9.7 and HT1080 IDH1KD tx inconclusive.
`O=C(C[C@@H]1C/C=C/CC[C@H](Cc2ccc(F)cc2)C(=O)OCCNC1=O)N[C@H](CO)Cc1ccccc1` gave DT40 TDP1 CPT 20.6µM*, DT40 TDP1 no CPT 11.6µM*, HT1080NT lethal 0.6%, IL1B secr inh -5.9 and HT1080 IDH1KD tx -0.8%.
`CSCCC(NS(=O)(=O)Cc1ccccc1)C(=O)NNc1ccccc1` (stereo not drawn) gave DT40 TDP1 CPT 3.3%, DT40 TDP1 no CPT -12.1%, HT1080NT lethal inconclusive, IL1B secr inh -5.1 and HT1080 IDH1KD tx inconclusive.
Screening Cc1ccccc1Nc1nnc(-c2ccc(C(=O)NCCO)cc2)c2ccccc12 returned DT40 TDP1 CPT -22.8%, DT40 TDP1 no CPT -36.0%, HT1080NT lethal 10.9%, IL1B secr inh 26.0 and HT1080 IDH1KD tx -5.0%.
CCOC(=O)c1c(-c2ccc(C)cc2)csc1NC(=O)C1CCCO1 (stereo not drawn) was read as DT40 TDP1 CPT inconclusive, DT40 TDP1 no CPT 25.9µM*, HT1080NT lethal 16.7%, IL1B secr inh 6.8 and HT1080 IDH1KD tx 3.2%.
Screening Cc1ccc(Nc2nnc(SCc3cc(=O)n4cc(C)ccc4n3)s2)cc1 returned DT40 TDP1 CPT inconclusive, DT40 TDP1 no CPT -9.3%, HT1080NT lethal -4.0%, IL1B secr inh 19.0 and HT1080 IDH1KD tx 2.5%.
For COC(=O)c1c(NC(NC(=O)C(C)C)C(Cl)(Cl)Cl)sc2c1CCC2 (stereo not drawn) the results were DT40 TDP1 CPT 16.4µM*, DT40 TDP1 no CPT 13µM*, HT1080NT lethal -21.9%, IL1B secr inh 20.4 and HT1080 IDH1KD tx -25.9%.
CC(=O)c1ccccc1OC(=O)COc1ccc([N+](=O)[O-])cc1 was read as DT40 TDP1 CPT -2.4%, DT40 TDP1 no CPT 6.1%, HT1080NT lethal 16.0%, IL1B secr inh -6.3 and HT1080 IDH1KD tx -0.2%.
Screening COc1ccccc1C1CCN(Cc2cccc3ccccc23)CC1 returned DT40 TDP1 CPT inconclusive, DT40 TDP1 no CPT 16.4µM*, HT1080NT lethal inconclusive, IL1B secr inh 10.4 and HT1080 IDH1KD tx inconclusive.
`COc1cccc(C2=CC(c3cccc(OC)c3OC(F)F)n3nnnc3N2)c1` (stereo not drawn) gave DT40 TDP1 CPT inconclusive, DT40 TDP1 no CPT inconclusive, HT1080NT lethal -3.8%, IL1B secr inh 1.9 and HT1080 IDH1KD tx -21.3%.
`COc1ccc(NC(=O)c2oc3ccccc3c2NC(=O)c2ccco2)c(OC)c1` gave DT40 TDP1 CPT 6.31µM*, DT40 TDP1 no CPT inconclusive, HT1080NT lethal inconclusive, IL1B secr inh 8.1 and HT1080 IDH1KD tx 6.0%.
`COC(=O)c1cc2c(cc1NC(=O)c1cnn(-c3ccccc3)c1-n1cccc1)OCO2` gave DT40 TDP1 CPT -26.0% and DT40 TDP1 no CPT -16.8%.
For C=CCc1cccc2cc(C(=O)Nc3ccccc3C(=O)O)c(=O)oc12 the results were DT40 TDP1 CPT inconclusive, DT40 TDP1 no CPT inconclusive, HT1080NT lethal -3.9%, IL1B secr inh 8.4 and HT1080 IDH1KD tx 1.0%.
O=C(NCCc1ccccc1)[C@@H]1CC=C[C@@H]2CCN(Cc3ccccc3)C(=O)[C@@H]21 was read as DT40 TDP1 CPT inconclusive, DT40 TDP1 no CPT inconclusive, HT1080NT lethal 0.4%, IL1B secr inh 3.5 and HT1080 IDH1KD tx 0.9%.
Screening CCn1c(=O)c2cc(C(=O)NCc3cccs3)sc2c2ccccc21 returned DT40 TDP1 CPT 2.6%, DT40 TDP1 no CPT inconclusive, HT1080NT lethal 8.5%, IL1B secr inh -14.0 and HT1080 IDH1KD tx 13.9%.
For CC(CCc1ccccc1)NC(=O)CN(C)Cc1ccccc1F (stereo not drawn) the results were DT40 TDP1 CPT inconclusive, DT40 TDP1 no CPT inconclusive, HT1080NT lethal -2.2%, IL1B secr inh -73.9* and HT1080 IDH1KD tx -2.5%.
Screening CCNC(=O)NC(=O)CSc1nnc(-c2c[nH]c3ccccc23)o1 returned DT40 TDP1 CPT inconclusive, DT40 TDP1 no CPT inconclusive, HT1080NT lethal -4.4%, IL1B secr inh 8.0 and HT1080 IDH1KD tx -17.1%.
CCc1ccc(Oc2c(C(F)(F)F)oc3c(CN4CCC(C)CC4)c(O)ccc3c2=O)cc1 was read as DT40 TDP1 CPT -15.6% and DT40 TDP1 no CPT -24.6%.
Screening Cc1ccc(Cc2c(C)nc3nc(SCC(=O)NCCC(C)C)nn3c2C)cc1 returned DT40 TDP1 CPT inconclusive and DT40 TDP1 no CPT 23.1µM*.
